# According to PubChem BioAssay (NCATS):
# Inconclusive results are not listed. Unmarked numbers belong to inactive results. Activity calls are given as the source filed them. Calls come from the whole dose curve; as a rule, active = well fitted inhibition curve with a large enough effect; inconclusive = small, poorly fitted or top-dose-only effect; inactive = flat fitted curve, though single readings scatter. *1 amine or outer side, *2 acyl side, *3 side chain or, on linkers, in order; H or OH if unused. Where a SMILES comes first, the peptide text is derived from it. [ ]: non-standard residue; d: D form. X13 = O=C(C(CC(O)CO)O[*:1])[*:2]; NMeV = CN[CH](C(=O)O)C(C)C; NMeA = CN[CH](C)C(=O)O; βAla = NCCC(=O)O
# Test: Primary qHTS for inhibitors of nuclear receptor binding SET domain protein 2 (NSD2) in an isogenic RCH-ACV NSD2 p.E1099K mutant (9B) (AID 1645876); note: nearly all actives have a fitted effect of over 70% in size
# Settings: RCH-ACV (leukaemia line) NSD2 E1099K (9B) viability, CellTiter-Glo, 72 h; series mostly up to 44.9 µM; activity change, negative = viability loss: at the top concentration
# % is set by controls: 0 for no effect and ±100 for the full control effect.
Structure (SMILES),outcome,"activity change, negative = viability loss"
O=C(O)/C=C/c1ccc2occc2c1O[C@@H]1O[C@H](CO)[C@@H](O)[C@H](O)[C@H]1O,inactive,–
CC(C)c1ccc2c(c1)CCC1[C@](C)(C(=O)O)CCC[C@]21C (stereo partly specified),–,-18.1%
C=C1C(=O)O[C@@H]2/C=C(\C)CC/C=C(\C(=O)O[C@@H]3O[C@H](CO)[C@@H](O)[C@H](O)[C@H]3O)CC[C@@H]12,–,-31.2% [at 17.3 µM]
CC1=C(CO)CC(C(C)C2CCC3C4CC=C5CC(OC6OC(COC7OC(CO)C(O)C(O)C7O)C(O)C(O)C6O)CC(O)C5(C)C4CCC23C)OC1=O (stereo unspecified),–,-3.64% [at 17.3 µM]
C/C(=C\CC[C@H](CO)[C@@H]1CC[C@]2(C)C3=C(CC[C@@]12C)[C@@]1(C)CCC(=O)C(C)(C)C1CC3)C(=O)O (stereo partly specified),–,-16.3% [at 17.3 µM]
COc1cc(CC2COC(c3ccc(OC4OC(CO)C(O)C(O)C4O)c(OC)c3)C2CO)ccc1O (stereo unspecified),inactive [at 17.3 µM],–
C/C(=C\CO)CC/C=C(\C)C(=O)O[C@@H]1O[C@H](CO)[C@@H](O)[C@H](O)[C@H]1O,–,4.12%
O=S(=O)(O)c1ccc(Nc2ncnc3c2ncn3[C@@H]2O[C@H](CO)[C@@H](O)[C@H]2O)cc1,inactive,–
CCC(C)C1NC(=O)C2CCCN2C(=O)C(CC(O)CO)OC(=O)CCNC(=O)C(C)N(C)C(=O)C(C(C)C)N(C)C1=O (stereo unspecified) (cyclo([X13]PI[NMeV][NMeA][βAla]); configuration not given here),–,-22.7% [at 17.3 µM]
CO[C@H]1c2cc(C(C)C)c(O)c(O)c2[C@@]23CCCC(C)(C)C2[C@@H]1OC3=O (stereo partly specified),–,-6.51%
COC(=O)c1ccc(OC)cc1O[C@@H]1O[C@H](CO[C@@H]2OC[C@@H](O)[C@H](O)[C@H]2O)[C@@H](O)[C@H](O)[C@H]1O,inactive [at 17.3 µM],–
